This is a sample that favours compounds with a hit; in the whole collection about 14% have one here.
HADH2 inh = blocks human hydroxyacyl-CoA dehydrogenase type II | hit rate 3.4% among 73,000 | recombinant HADH2, NADH fluorescence, beta-hydroxybutyryl-CoA | Potency, µM (top dose mostly 57.1 µM), without a hit: top-dose activity change, negative = inhibition, actives largely listed as inhibitors; further: potency means the concentration at half of the fitted maximal effect; on the % scale 0 is the no-effect control and ±100 the full control effect; nearly all actives have a fitted effect of over 60% in size
Target sequence (Q99714 whole entry, looked up, one chain of several): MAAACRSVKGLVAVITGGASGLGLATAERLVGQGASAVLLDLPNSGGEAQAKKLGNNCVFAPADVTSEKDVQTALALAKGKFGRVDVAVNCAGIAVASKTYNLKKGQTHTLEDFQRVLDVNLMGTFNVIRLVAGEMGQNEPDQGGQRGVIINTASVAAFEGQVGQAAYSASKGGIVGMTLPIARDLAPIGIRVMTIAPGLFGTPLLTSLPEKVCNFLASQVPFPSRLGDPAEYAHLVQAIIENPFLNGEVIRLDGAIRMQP
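20 nM HADH2 + cpd, 15 min RT; add 1 mM NAD+/90 uM beta-hydroxybutyryl-CoA; kinetic fluorescence 360/450 nm, 4 min. Tris-HCl pH 9.0, 0.01% Tween-20.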
CRE Fsk mod = modulators of forskolin-stimulated CRE signaling in CHO cells; Potency, µM (titrated, usually from 38.2 µM), inactives show at the top dose activity change, negative = inhibition, hits mostly activators; CHO CRE-bla reporter (cAMP response element driving beta-lactamase), forskolin EC10, beta-lactamase ratio; AID 662; hit rate 2.5% among 71,000; active means well fitted activation curve with a large enough effect in the signal ratio, with a control signal flat, not every such curve was filed as active; inconclusive means small, poorly fitted or top-dose-only effect, or effect the other way, or a change in a side signal; the % refers to the signal ratio; further: potency means the concentration at half of the fitted maximal effect; % of control where 0% means no effect
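Reporter-gene assay: CHO cells with beta-lactamase behind cAMP responsive elements, co-treated with compound and EC10 NKH 477 for 3 hours at 37 degrees Celsius. Activity came from the 460/530 nm CCF4 emission ratio.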
A350 fluor = compounds fluorescent in Alexa 350 spectral region | hit rate 11% among 59,000 | AID 590 | max dye-equivalent concentration, M | Compound autofluorescence, 340/450 nm, Alexa 350 dye-equivalents; hits give high values; in the data active means max dye-equivalent concentration above about 10 nM; inconclusive means mostly about 1.1 nM to 9.6 nM
HSD17B inh = blocks hydroxysteroid 17-beta dehydrogenase activity | Q99714 | recombinant HSD17B10, NADH fluorescence kinetic | Potency, µM (doses to about 57.1 µM), without a hit: top-dose activity change, negative = inhibition, actives largely listed as inhibitors | hit rate 7.6% among 75,000 | AID 893;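 further: the protocol describes HADH2 (HSD17B10) and not the HSD17B4 of the title; potency means the concentration at half of the fitted maximal effect; on the % scale 0 is the no-effect control and ±100 the full control effect; nearly all actives have a fitted effect of over 70% in size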
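Activity followed as NADH fluorescence increase (ex 360, em 450 nm) every 30 seconds for 4 min, using final 90 uM beta-hydroxybutyryl CoA and 1 mM NAD+. Recombinant His-tagged enzyme, 20 nM, pH 9.0 Tris buffer, 15 min compound preincubation.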
4MU fluor = compound fluoresces in the 4-MU spectral region; compound autofluorescence, 340/450 nm, 4-MU equivalents; hits give high values; max dye-equivalent concentration, M; hit rate 11% among 59,000; AID 589; in the data active means max dye-equivalent concentration above about 10 nM; inconclusive means mostly about 1.1 nM to 9.6 nM
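Intrinsic fluorescence at 340/450 nm (ex/em) was read after 15 min at room temperature in pH 8.0, 100 mM Tris. Each compound concentration expressed as 4-MU-equivalent concentration from a six-point 4-MU standard series on each plate.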
AID923 = qHTS Assay for Allosteric/Competitive Inhibitors of Caspase-1: Spectroscopic Profiling in AFC Spectral Region. Potency, µM (highest dose often 57.5 µM), for inactives: at the top dose fluorescence increase, most hits filed as activators. compound fluorescence, AFC spectral region (405/520 nm). hit rate 1.1% among 75,000; further: potency means the concentration at half of the fitted maximal effect; 0% is about no effect
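Titrations up to 57 uM read every 20 sec for 3 min (405/520 nm) with 50 nM caspase 1 and 5 uM Ac-WEHD-AFC, pH 7.5 HEPES buffer. Fluorescence-vs-time intercept gave baseline, scaled against on-plate AFC standard.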
An asterisk follows results filed as active; i = inactive; ? = inconclusive; nt = no result shown; ! = a repeat was not active; [ ] = another dose, or the depositor's remark. Unless noted, the call rests on the fitted dose curve; in most records, active means well fitted curve in the direction sought with a large enough effect; inconclusive means small, poorly fitted or top-dose-only effect, or another doubt; inactive means no such curve, though single readings can be large; an effect the other way counts as inactive or inconclusive.

SMILES	HADH2 inh	CRE Fsk mod	A350 fluor	HSD17B inh	4MU fluor	AID923
Cc1nn2c(-c3ccc(Cl)cc3)nnc2s1	nt	nt	i	nt	i	nt
COC(=O)c1[nH]c2cccc(OC)c2c1NC(=O)CN1CCN(c2cccc(OC)c2)C(C)C1 (stereo unspecified)	?	?	?	25µM*	i	1%
Cc1cc(N)c2cc(OCCOc3ccc4nc(C)cc(N)c4c3)ccc2n1	nt	nt	nt	?	nt	18%[11.5 µM]
Cc1c(C)c2ccc(OCC(=O)N(C)C)c(C)c2oc1=O	25µM*	?	1.8e-08M*	32µM*	1.8e-08M*	-2%
CCC(C)(C(=O)NC1CCCC1)N(C(=O)c1cnccn1)c1c(C)n(C)n(-c2ccccc2)c1=O (stereo unspecified)	18%	?	i	13%	i	1%
COc1ccc(C(C#N)C2(C)OCCO2)cc1OC (stereo unspecified)	8%	23%	nt	8%	nt	1%
COc1cc2nc(N3CCN(C(=O)[C@H]4CCCO4)CC3)nc(N)c2cc1OC	?	?	8.7e-07M*	20µM*	8.4e-07M*	0%
Cc1ccc2cc(C#N)c(NCc3ccco3)nc2c1	-1%	2%	1.7e-07M*	32µM*	2.2e-07M*	15%
Cc1cc(C)cc(-n2c3nc4ccccc4nc3c3c(=O)n(Cc4ccco4)cnc32)c1	nt	nt	5.7e-08M*	nt	5.1e-08M*	nt
Cc1cc2n(n1)C(c1ccc3c(c1)OCO3)Nc1ccccc1-2 (stereo unspecified)	?	?	2.2e-08M*	25µM*	1.5e-08M*	0%
CCOC(=O)c1cccc(NC(=O)c2cccs2)c1	-16%	1%	i	-17%	i	2%
Cc1c(S(=O)(=O)Nc2cccc(Cl)c2)c(=O)n(C)c(=O)n1C	9%	2µM*	nt	6%	nt	-3%
CC1CCc2nn(CC(=O)NCCN3CCCCC3C)cc2C1 (stereo unspecified)	3%	-5%	nt	9%	nt	0%
C/C(CCC(=O)OC[C@@H]1O[C@H](C#Cc2ccccc2)C=C[C@@H]1Oc1ccc(C)cc1)=N/O[C@@H](C)c1cc(-c2c(C)cc(C)cc2C)no1	3%[11.4 µM]	nt	nt	4%[11.4 µM]	nt	1%[11.5 µM]
COc1ccc(C2C(=O)N(C3CCCCCC3)CC(=O)N2Cc2ccccc2)cc1OC (stereo unspecified)	4%	8%	?	2%	i	0%
N#Cc1c(F)cccc1N1CCOCC1	16%	2%	1.6e-08M*	32µM*	1.5e-08M*	1%
CC(=O)Nc1ccc(-c2nc3ccc(Cl)cc3[nH]2)cc1	nt	nt	nt	20µM*	nt	-2%
COc1ccc2[nH]c(=O)c(CN(CCO)S(=O)(=O)c3ccc4c(c3)OCCO4)cc2c1	28%	8%	2.1e-07M*	25µM*	2.1e-07M*	0%
Cc1ccc(OCc2nc(C#N)c(NCc3ccco3)o2)cc1	-18%	3%	i	-22%	i	0%
CCc1nc(N2CCOCC2)c(C#N)c2c1CCCC2	nt	nt	7.1e-08M*	nt	5.9e-08M*	nt
CC1CCCN(C(=O)CSc2nnc(-c3ccc(S(=O)(=O)N4CCOCC4)cc3)n2C)C1 (stereo unspecified)	10%	3%	i	25µM*	i	1%
CCOC(=O)Nc1nnc(-c2cccc(OC)c2)s1	32µM*	5%	?	32µM*	1.1e-08M*	-1%
CN[C@]1(C)[C@H]2CC[C@@H](C2)C1(C)C	-5%[25.6 µM]	-3%[17.1 µM]	i	1%[25.6 µM]	i	12%[25.7 µM]
CC(C)CCNC(=O)C(c1ccco1)N(Cc1cccs1)C(=O)Cn1nnc2ccccc21 (stereo unspecified)	6%	-14%	i	4%	i	0%
CCCn1c(=O)[nH]c(=O)c2[nH]cnc21	?	1%	1.2e-08M*!	4%	?	-3%
SMILES	HADH2 inh	CRE Fsk mod	A350 fluor	HSD17B inh	4MU fluor	AID923
CCCCN=C(C)c1c(O)c2ccccc2oc1=O	-11%	?	nt	-2%	nt	0%
CCCCn1c(NCCN(C)C)nc2c1c(=O)[nH]c(=O)n2C	10%	5%	i	-4%	i	-1%
COc1cccc(Nc2ncc3nc(-c4cn(C)c5ccccc45)c(=O)n(CCC#N)c3n2)c1	-8%	?	i	0%	i	6%
COC(=O)c1ccc(-c2ccc(CNCC(O)c3ccccc3)o2)cc1 (stereo unspecified)	?	-8%	i	13µM*	i	0%
O=C(O)c1ccccc1CN1CCC[C@@H](C(=O)O)C1	11%[11.4 µM]	7%[7.6 µM]	i	-1%[11.4 µM]	i	-1%[11.5 µM]
CCOc1ccc(NC(=O)CCN2CCN(c3ccccc3OC)CC2)cc1	5%	?	i	-1%	i	-2%
CO[C@@H]1COC(=O)[C@H](C)NC(=O)[C@@H](C)COC(=O)CCC[C@H]1C	4%[11.4 µM]	nt	nt	3%[11.4 µM]	nt	0%[11.5 µM]
Cc1ccc2[nH]c(=O)c3cc(C(=O)N(C)Cc4ccco4)sc3c2c1	?	10µM*	nt	32µM*	nt	2%
Cc1[nH]c2ccc(Br)cc2c(=O)c1CN1CCOCC1	60%	2%	?	2%	?	-2%
CCCn1c(SCc2ccc(Cl)cc2)nc2c1c(=O)[nH]c(=O)n2C	?	13µM*	i	-23%	i	-1%
Cc1nnc(SCc2ccccc2F)n1NCc1cccs1	7%	-7%	i	-3%	i	-2%
N#C/C(C(=O)NCc1ccco1)=C1/SC=C(c2ccccc2)N1c1ccccc1	?	16%	nt	32µM*	nt	-2%
CC(=O)c1sc2nc(=O)c(C)nn2c1C	-25%	-23%	i	?	i	-3%
N#Cc1ccc(N2CCN(C(=O)c3cccc(F)c3)CC2)c(F)c1	4%	7%	nt	-4%	nt	3%
CCOC(=O)c1c(NC(=O)CSc2nnc(-c3ccccc3C)n2C)sc(C(C)=O)c1C	25µM*	?	1.5e-08M*	?	?	1%
Cc1c(-c2ccc(F)cc2)nc(N)c(C#N)c1-c1ccco1	29%	1.6µM*	3.1e-07M*	25µM*	2.3e-07M*	6%
O=C(CCn1nc(-c2ccccc2)ccc1=O)N1CCOCC1	0%	0%	i	-4%	i	1%
CCOc1ccc2nc(NCCNC(=O)C3CC3)c(C)cc2c1	27%	9%	3.5e-07M*	32µM*	3.8e-07M*	1%
COC(=O)c1[nH]c2cccc(OC)c2c1NC(=O)CCN1CCN(c2ccccc2OC)CC1	?	-4%	?	25µM*	1.7e-08M*	0%
O=c1[nH]c(NCCO)nc2c1C1(CCCCC1)Cc1ccccc1-2	?	-28%	2.9e-07M*	32µM*	3e-07M*	-1%
